# This is part of a sample that, as a whole, favours compounds with a hit. Of some 79,000 tested, about 15% had one in any assay. A number with no mark means an inactive call. The source made the active and inactive calls. Rule as the data show it: active = growth inhibition above about 70%; inactive = the rest.
# Legend:
# [1] = NCI Yeast Anticancer Drug Screen. Data for the rad50 strain (AID 155);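 also: 0% = growth of vehicle-only cultures of the same strain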; conditions: S. cerevisiae rad50 strain growth inhibition, stronger effect = higher value
# In short: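 Cells are treated with compound, grown, and their growth is then scored against vehicle-only cultures of the same repair-deficient yeast strain.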
# [2] = NCI Yeast Anticancer Drug Screen. Data for the mec2-1 strain (AID 157); conditions: S. cerevisiae mec2-1 strain, stronger effect = higher value
# In short: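 Vehicle-treated cultures served as reference for growth inhibition of compound-exposed mec2-1 yeast.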
# [3] = NCI Yeast Anticancer Drug Screen. Data for the sgs1 mgt1 strain (AID 161);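 also: 0% = growth of cultures given vehicle only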; conditions: S. cerevisiae sgs1 mgt1 strain, stronger effect = higher value
# In short: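 Test agents were incubated with a DNA-repair-mutant yeast strain. Growth was then read and compared against vehicle-treated controls.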
# [4] = NCI Yeast Anticancer Drug Screen. Data for the cln2 rad14 strain (AID 165);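 also: 0% = growth equal to vehicle treated cultures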; conditions: S. cerevisiae cln2 rad14 strain, stronger effect = higher value
# In short: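 Each compound was tested on cln2 rad14 yeast. Inhibition of growth was calculated against vehicle-exposed controls.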
# [5] = NCI Yeast Anticancer Drug Screen. Data for the bub3 strain (AID 167); conditions: S. cerevisiae bub3 mutant strain, stronger effect = higher value
# In short: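 Part of a panel of yeast mutants defective in DNA damage repair or cell cycle regulation. Each strain is grown with compound, and inhibition is calculated relative to solvent-treated cultures.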
# [6] = NCI Yeast Anticancer Drug Screen. Data for the mlh1 rad18 strain (AID 175); conditions: S. cerevisiae mlh1 rad18 strain growth inhibition, stronger effect = higher value
# In short: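 Vehicle-treated cultures served as the reference for growth inhibition in a yeast strain carrying DNA damage repair alterations exposed to each compound.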
# [7] = at 5.0 µM (retest, dose inferred, filed as 0.5)
# [8] = at 50.0 µM (retest, dose inferred, filed as 5.0)
SMILES,"growth inhibition [1, 7]","growth inhibition [1, 8]",growth inhibition ([1]; at 50.0 µM),"growth inhibition [2, 7]","growth inhibition [2, 8]",growth inhibition ([2]; at 50.0 µM),"growth inhibition [3, 7]","growth inhibition [3, 8]",growth inhibition ([3]; at 50.0 µM),"growth inhibition [4, 7]","growth inhibition [4, 8]",growth inhibition ([4]; at 50.0 µM),"growth inhibition [5, 7]","growth inhibition [5, 8]",growth inhibition ([5]; at 50.0 µM),"growth inhibition [6, 7]","growth inhibition [6, 8]",growth inhibition ([6]; at 50.0 µM)
O=C(O)c1ccc2cc3ccccc3cc2c1,-16%,65%,75.9% (active),5%,48%,47.4%,-10%,50%,63%,-49%,42%,61.9%,-29%,30%,62.4%,-24%,58%,54.1%
COc1ccc(Cc2cncc3c(O)c(OC)ccc23)cc1O,-1%,44%,80.2% (active),0%,50%,69.2%,-13%,50%,39.2%,2%,14%,59.9%,-1%,21%,86.4% (active),6%,49%,89.5% (active)
Cc1ccc(NCCNCCO)c2c(=O)c3ccccc3sc12,27%,99% (active),99.5% (active),9%,100% (active),99.6% (active),9%,100% (active),99.2% (active),8%,99% (active),99.4% (active),11%,99% (active),99.5% (active),25%,99% (active),99.5% (active)
CC(C)(C)C1CCC(SCCO)CC1 (centres undefined),-22%,98% (active),97.5% (active),-2%,95% (active),91.9% (active),-3%,98% (active),97.7% (active),-9%,97% (active),90% (active),-8%,98% (active),95% (active),14%,99% (active),95.4% (active)
Cc1cccc(N2CCN(CC(O)COc3ccc4ccccc4c3)CC2)c1 (centres undefined),-6%,-7%,80.7% (active),13%,18%,72.1% (active),-3%,12%,97.7% (active),-4%,-6%,60.1%,-5%,4%,41.1%,26%,28%,90% (active)
CCCCCOC(=O)CSC#N,93% (active),99% (active),98.7% (active),97% (active),99% (active),99% (active),96% (active),98% (active),98.8% (active),79% (active),99% (active),98.5% (active),96% (active),99% (active),98.7% (active),91% (active),99% (active),98.8% (active)
c1cc2c3c(c1)[I+]c1cccc(c1-3)[I+]2,51%,67%,69.8%,34%,58%,27.1%,53%,80% (active),65.9%,24%,40%,45%,39%,31%,36.3%,64%,88% (active),55.9%
O=C(CCN1CCCCC1)N1CCc2c([nH]c3ccccc23)C1c1cccnc1 (centres undefined),-8%,8%,13.1%,1%,16%,1.2%,0%,-8%,-5.35%,5%,22%,-6.8%,4%,46%,-0.3%,2%,-4%,-14.4%
CC(=O)OC1=C(Br)CCc2ccccc21,13%,99% (active),98.2% (active),13%,100% (active),97.3% (active),41%,99% (active),91.2% (active),11%,98% (active),86.3% (active),18%,100% (active),88.3% (active),39%,99% (active),89.6% (active)
ClC1CC[N-]CC1.ClC1CC[N-]CC1.[Cl][Pt+2]([Cl])([Cl])[Cl],50%,96% (active),89.5% (active),42%,98% (active),90.9% (active),58%,98% (active),90.2% (active),36%,98% (active),87.4% (active),64%,98% (active),93% (active),35%,96% (active),91.7% (active)
COC(=O)c1cccc2cccc(C(=O)Nc3ccc(C)cc3C)c12,74% (active),99% (active),86.2% (active),79% (active),99% (active),91.9% (active),60%,99% (active),83.2% (active),33%,99% (active),87.7% (active),76% (active),92% (active),90.5% (active),90% (active),99% (active),89.7% (active)
COc1cc(CCN=Cc2cc(Cl)cc(Cl)c2O)c([N+](=O)[O-])cc1OC,60%,74% (active),58.8%,42%,55%,69.5%,53%,95% (active),62.4%,35%,57%,43%,51%,94% (active),77.7% (active),64%,91% (active),62.6%
COC(=O)C1=C(CS(=O)c2ccccc2[N+](=O)[O-])ON(C)C1c1ccccc1 (centres undefined),3%,49%,6.55%,-9%,66%,53.1%,13%,74% (active),56.8%,-4%,11%,22.2%,-3%,45%,59.4%,5%,13%,68.5%
CC(C)CC(NC(=O)SCc1ccccc1)C(=O)O (centres undefined),-2%,35%,3.35%,-12%,-5%,1.6%,-1%,-1%,3%,5%,8%,15.4%,2%,1%,-5.95%,3%,24%,14.8%
CC(C)(C)OC(=O)NCCNC(=O)CN(CC(=O)O)C1CCCCC1N(CC(=O)O)CC(=O)O (centres undefined),-16%,59%,50.4%,-7%,52%,62.3%,1%,46%,61.6%,-21%,46%,15.9%,0%,75% (active),66.2%,-10%,66%,74.5% (active)
COc1ccc(CN2CCCN(Cc3ccc(OC)cc3OC)C2c2cc(Cl)ccc2O)c(OC)c1,7%,87% (active),40.6%,19%,98% (active),51.4%,2%,88% (active),32.8%,0%,50%,15.7%,-1%,91% (active),5.1%,17%,97% (active),42%
c1nc(N2CCOCC2)c2[nH]cnc2n1,5%,-5%,22.1%,-1%,-7%,8.05%,0%,4%,12.2%,-1%,-13%,36.5%,-2%,8%,-5.75%,5%,5%,17.4%
NC(=O)C1C(=O)c2cccc3c2C1(Br)C(Br)CCC3 (centres undefined),12%,99% (active),99.2% (active),-5%,100% (active),99.4% (active),26%,100% (active),99.5% (active),2%,98% (active),98.8% (active),7%,99% (active),99.2% (active),12%,99% (active),99.3% (active)

# — PubChem BioAssay (NCI)
